ELG1 genotox = induces genotoxicity in HEK293T cells with luciferase-tagged ELG1; 330,000 tested, 1.3% active; HEK293T ELG1-luciferase reporter, luminescence, 16 h; Potency, µM (top dose mostly 46 µM), for the others: at the top dose activity change, positive = activation, usual class: activators; further: % of control where 0% means no effect; nearly all actives have a fitted effect of over 60% in size
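Cells (2,000/well) expressing the ELG1-luciferase fusion are dosed by pin tool and kept 16 hr at 37 °C, 5% CO2. Signal comes from ONE-Glo luciferase reagent after 30 min at room temperature.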
NPC1 promoter act = NPC1 promoter activation; Potency, µM (doses to about 9.22 µM), for inactives: at the top dose activation, most hits filed as activators; Huh7 NPC1 promoter luciferase reporter, 24 h; AID 485313; 320,000 tested, 2.4% active; further: % of control where 0% means no effect; nearly all actives have a fitted effect of over 60% in size
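Luminescence from an NPC1 promoter-driven luciferase reporter in stably transfected Huh7 cells was measured after 24 h compound treatment at 37 °C, followed by 10 min ambient incubation with luciferase detection reagent.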
SMN2 splice enh = SMN2 splice variant enhancement; HEK293 SMN2-luciferase splicing reporter, luminescence, 30-36 h; Potency, µM (highest dose often 46.1 µM), inactives show top-dose activity change, positive = activation, most hits filed as activators; 210,000 tested, 2.8% active; further: % of control where 0% means no effect; nearly all actives have a fitted effect of over 55% in size
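qHTS luciferase splicing reporter: luminescence rises when SMN2 exon 7 is included in transfected HEK293 cells. Compound exposure lasted 30-36 h at 37C, with 4.5 mM final sodium butyrate as control, followed by a ONE-Glo read.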
FLuc modulator = firefly luciferase modulation, counter-screen for miR-21 project. P08659. purified FLuc, Km substrates, luminescence inhibition. Potency, µM (highest dose often 57.5 µM), without a hit: top-dose activity change, negative = inhibition, actives largely listed as inhibitors. 360,000 tested, 6.9% active;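 further: plate controls were vehicle for no effect and reference inhibitor for full effect; nearly all actives have a fitted effect of over 55% in size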
Target sequence (P08659 whole entry, looked up): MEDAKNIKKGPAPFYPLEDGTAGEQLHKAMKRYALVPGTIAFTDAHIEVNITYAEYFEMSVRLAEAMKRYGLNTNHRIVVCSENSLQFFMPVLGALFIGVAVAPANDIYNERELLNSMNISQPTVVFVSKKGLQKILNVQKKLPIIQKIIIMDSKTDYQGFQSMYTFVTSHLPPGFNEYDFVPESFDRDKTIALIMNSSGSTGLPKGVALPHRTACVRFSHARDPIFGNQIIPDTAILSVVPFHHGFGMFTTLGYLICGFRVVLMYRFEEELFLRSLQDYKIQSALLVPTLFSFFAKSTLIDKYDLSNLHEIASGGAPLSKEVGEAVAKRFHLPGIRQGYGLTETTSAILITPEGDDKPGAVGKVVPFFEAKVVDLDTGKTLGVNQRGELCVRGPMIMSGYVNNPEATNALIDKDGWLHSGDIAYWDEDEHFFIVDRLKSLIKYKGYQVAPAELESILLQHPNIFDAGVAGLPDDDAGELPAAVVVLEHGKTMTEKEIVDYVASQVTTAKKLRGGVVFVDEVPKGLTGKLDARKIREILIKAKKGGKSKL
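Biochemical qHTS of compounds, final roughly 60 µM downward over six points, against 10 nM purified firefly luciferase using Km concentrations of substrates (10 uM D-luciferin, 10 uM ATP) in Tris acetate pH 7.5 buffer; luminescence output.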
Rab9 promoter act = activators of Rab9 promoter | Huh7 Rab9 promoter-luciferase reporter, luminescence, 24 h | Potency, µM (series often up to 9.22 µM), for the others: top-dose activation, negative = inhibition, usual class: activators | 320,000 tested, 2.8% active; further: % of control where 0% means no effect; nearly all actives have a fitted effect of over 60% in size
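Luminescence from Amplite-detected luciferase (10 minutes, ambient) reports Rab9 promoter activation. Before that, stable Rab9-luciferase Huh7 cells (1500/well, reduced-serum OP-MEM I plus 10% FBS) were exposed to compound for 24 hours at 37C.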
KinaseGlo FLuc = blocks Kinase-Glo luciferase, a counter-screen artifact | Q27757 | Kinase-Glo luciferase, ATP luminescence, 8 min | Potency, µM (highest dose often 38.3 µM), without a hit: top-dose activity change, negative = inhibition, most hits filed as inhibitors | 200,000 tested, 0.28% active | AID 1379; further: on the % scale 0 is the no-effect control and ±100 the full control effect; nearly all actives have a fitted effect of over 60% in size
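Compound is pinned into ATP-containing buffer (10 uM ATP, imidazole pH 7.2, 7 mM MgCl2). Kinase-Glo luciferase reagent is then added. Light output is recorded following an 8-min room-temperature incubation.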
Numbers without * were called inactive; [ ] = remark or other dose. Sampled rows, rich in hits. Any-hit rate of the full collection: about 7.4%. The call rests on the fitted dose curve; in most records, active means well fitted curve in the direction sought with a large enough effect; inconclusive means small, poorly fitted or top-dose-only effect, or another doubt; inactive means no such curve, though single readings can be large; an effect the other way counts as inactive or inconclusive. Potency means the concentration at half of the fitted maximal effect.

What do the screens show for `CCc1cccc(NC(=O)CSc2nc3ccccc3nc2N2CCCCC2)c1`?
SMN2 splice enh: 0.501µM*; FLuc modulator: -1.2%

What do the screens show for `CCN(CC)S(=O)(=O)c1cc(NC(=O)NCCCl)ccc1C`?
ELG1 genotox: -2.2%; NPC1 promoter act: 11.0%; FLuc modulator: 3.1%; Rab9 promoter act: -3.3%

What do the screens show for `COc1ccc(N=Cc2nc(-c3ccccc3)oc2OC(=O)c2ccccc2)cc1`?
ELG1 genotox: inconclusive; NPC1 promoter act: 26.7%; SMN2 splice enh: 118.7%; FLuc modulator: 10.7µM*; Rab9 promoter act: inconclusive; KinaseGlo FLuc: -6.6%

Results for Cc1cc(C(=O)CSc2n[nH]c(N)n2)c(C)n1-c1ccccc1 ?
ELG1 genotox: 4.47µM*; NPC1 promoter act: 2.51µM*; SMN2 splice enh: 11.2µM*; FLuc modulator: 6.01µM*; Rab9 promoter act: inconclusive; KinaseGlo FLuc: -7.1%

What do the screens show for `COc1cccc(OCc2cc(C(=O)N(C)CCOc3ccc(C)cc3)no2)c1`?
ELG1 genotox: inconclusive; NPC1 promoter act: 3.55µM*; FLuc modulator: 13.5µM*; Rab9 promoter act: 2.82µM*

How did CC(C)Oc1cc(O)c2c(=O)c(-c3ccc(O)cc3)coc2c1 do in these assays?
ELG1 genotox: 16.4µM*; NPC1 promoter act: 0.891µM*; SMN2 splice enh: 7.08µM*; FLuc modulator: 5.36µM*; Rab9 promoter act: 1.41µM*; KinaseGlo FLuc: -1.8%

How did N#Cc1cccc(NC(=O)Cn2nc(Cc3ccncc3)c3ccccc3c2=O)c1 do in these assays?
SMN2 splice enh: 6.8%; FLuc modulator: -6.0%

What do the screens show for `CC(=O)C1CCCN(C(=O)c2ccc3nc(Cc4cccc(Cl)c4)oc3c2)C1` (stereo unspecified)?
ELG1 genotox: -2.7%; NPC1 promoter act: 3.3%; FLuc modulator: 5.5%; Rab9 promoter act: 2.8%

What do the screens show for `COCC(C)n1c(C)cc(C(=O)CSc2nc3ccccc3c(=O)[nH]2)c1C` (stereo unspecified)?
ELG1 genotox: -6.9%; NPC1 promoter act: 13.3%; SMN2 splice enh: -41.5%; FLuc modulator: inconclusive; Rab9 promoter act: 21.1%; KinaseGlo FLuc: -4.6%

Results for O=C(Nc1cccc(OC(=O)c2ccco2)c1)c1ccco1 ?
ELG1 genotox: 12.9%; NPC1 promoter act: 2.1%; SMN2 splice enh: 0.4%; FLuc modulator: -5.8%; Rab9 promoter act: -1.2%; KinaseGlo FLuc: -5.3%

What do the screens show for `CC(C)N(Cc1nc(-c2ccccc2)no1)C(=O)C(C)(C)C`?
ELG1 genotox: 9.4%; NPC1 promoter act: 1.3%; SMN2 splice enh: -5.7%; FLuc modulator: 3.6%; Rab9 promoter act: -4.2%; KinaseGlo FLuc: -2.6%

Results for O=C(COc1ccc(Cl)cc1)NNC(=O)c1cccnc1 ?
ELG1 genotox: -0.1%; NPC1 promoter act: 0.6%; SMN2 splice enh: -12.7%; FLuc modulator: -5.9%; Rab9 promoter act: -1.7%; KinaseGlo FLuc: 2.4%

What do the screens show for `Cn1nc(-c2ccccc2F)c2cc(C(=O)Nc3ccc4c(c3)OCCO4)sc21`?
ELG1 genotox: 10.5%; NPC1 promoter act: -3.0%; SMN2 splice enh: 28.5%; FLuc modulator: 9.53µM*; Rab9 promoter act: 10.3%; KinaseGlo FLuc: -4.7%

What do the screens show for `COC(=O)c1c(NC(=O)c2cc3nc(-c4ccc(Br)cc4)cc(C(F)(F)F)n3n2)sc2c1CCCC2`?
FLuc modulator: -1.4%

Results for COc1ccc(CNC(=O)C2CCN(C(=O)c3ccc(-n4ccc5ccccc54)s3)CC2)cc1 ?
FLuc modulator: -19.1%

Results for COc1ccc2cc(C(=O)Nc3ccccc3)sc(=O)c2c1OC ?
ELG1 genotox: 16.3%; NPC1 promoter act: -0.8%; SMN2 splice enh: 18.8%; FLuc modulator: 7.7%; Rab9 promoter act: 28.6%; KinaseGlo FLuc: 0.8%

How did O=C(Nc1ccc(NC(=O)c2cccc([N+](=O)[O-])c2)cc1)c1cccc([N+](=O)[O-])c1 do in these assays?
ELG1 genotox: 12.7%; NPC1 promoter act: 16.2%; FLuc modulator: -18.4%; Rab9 promoter act: 14.9%

What do the screens show for `COCCNc1ccc(-c2nc(-c3ccco3)no2)cc1[N+](=O)[O-]`?
FLuc modulator: -14.6%

Results for N/C(=N\OC(=O)c1ccc([N+](=O)[O-])cc1)c1cccnc1 ?
ELG1 genotox: inconclusive; NPC1 promoter act: -0.8%; FLuc modulator: 2.69µM*; Rab9 promoter act: -4.8%

How did CC(C)S(=O)(=O)C1=NSC2=NC(=O)/C(=C\c3ccc(-c4cccc(C(=O)O)c4)o3)C(=N)N21 do in these assays?
ELG1 genotox: -9.2%; NPC1 promoter act: -3.0%; SMN2 splice enh: 1.4%; FLuc modulator: 13.5µM*; Rab9 promoter act: -2.6%; KinaseGlo FLuc: 8.7%

What do the screens show for `CN1C(=O)/C(=C/c2cccc([N+](=O)[O-])c2)C(=O)N1c1ccccc1`?
ELG1 genotox: inconclusive; NPC1 promoter act: -2.3%; FLuc modulator: 15.1µM*; Rab9 promoter act: -2.0%

How did COc1ccccc1C1=NNC(=NCc2ccccc2)SC1 do in these assays?
ELG1 genotox: 6.1%; NPC1 promoter act: 10.8%; SMN2 splice enh: -5.2%; FLuc modulator: inconclusive; Rab9 promoter act: 20.5%; KinaseGlo FLuc: -5.8%

What do the screens show for `C/C(=N\NC(=O)c1ccc(Br)cc1)c1cccnc1`?
ELG1 genotox: inconclusive; NPC1 promoter act: 26.3%; FLuc modulator: 13.5µM*; Rab9 promoter act: inconclusive

Results for O=C(Nc1ccc(F)c(F)c1)c1ccc2c(c1)OCO2 ?
ELG1 genotox: 3.66µM*; NPC1 promoter act: 2.51µM*; SMN2 splice enh: 12.7%; FLuc modulator: 9.53µM*; Rab9 promoter act: inconclusive; KinaseGlo FLuc: inconclusive

What do the screens show for `COc1cc(C(=O)N2CCN(C(=O)c3cc(-c4ccc(Br)cc4)n[nH]3)CC2)cc(OC)c1OC`?
ELG1 genotox: 1.5%; NPC1 promoter act: 0.8%; FLuc modulator: 10.7µM*; Rab9 promoter act: 2.2%

Results for COc1ccc(C(=O)NNC(=S)NC(=O)c2cccnc2)cc1 ?
ELG1 genotox: -1.7%; NPC1 promoter act: -1.4%; FLuc modulator: 0.8%; Rab9 promoter act: -19.4%; KinaseGlo FLuc: -0.9%

Results for O=[N+]([O-])c1cccc(NN=Nc2ccccc2)c1 ?
ELG1 genotox: inconclusive; NPC1 promoter act: inconclusive; FLuc modulator: 10.7µM*; Rab9 promoter act: inconclusive

How did O=C1/C(=C/c2ccccc2)[C@@H](NC2CCCCC2)c2ccccc21 do in these assays?
SMN2 splice enh: -8.9%[9.22 µM]; KinaseGlo FLuc: -4.4%[7.66 µM]

How did CCN(CC)c1ccc(C(=O)Nc2ccccc2)cc1[N+](=O)[O-] do in these assays?
ELG1 genotox: 0.2%; NPC1 promoter act: inconclusive; SMN2 splice enh: 11.2µM*; FLuc modulator: 12µM*; Rab9 promoter act: inconclusive; KinaseGlo FLuc: 4.8%

Screening data (PubChem BioAssay)
